Compound activity: PubChem BioAssay, The Scripps Research Institute Molecular Screening Center
An excerpt weighted towards active compounds, which were near 4.8% of everything screened.
DAX1 inh-1: blocks DAX1 repression of SF-1 activated StAR promoter | HEK293T StAR-luciferase reporter, SF-1/DAX-1 repression relief | 370,000 tested, 1.1% active | inhibition, % at 6.8 µM | AID 652010;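 active = inhibition above the mean over all tested compounds plus 3 SD, cut at about 3.6% in these data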;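 note: 0% = DAX-1 cells with DMSO and 100% = cells lacking DAX-1 with DMSO; higher inhibition means more luminescence from relief of DAX-1 repression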
ssDAF12 agonist: activates DAF-12 receptor from parasite S. stercoralis; 370,000 tested, 1% active; activation, % at 6.8 µM; HEK293 ssDAF-12/GRIP1 lit1-tk-luc reporter, luminescence; % of 3 µM dafachronic acid response; AID 652126;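 active = activation above the mean over all tested compounds plus 3 SD, cut at about 0.9% in these data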;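 note: 0% = DMSO-only wells and 100% = 3 µM delta7-dafachronic acid wells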
SMARCA2 activ: activators of SMARCA2 function; MG213 cells, MMTV-luciferase reporter, dexamethasone, overnight; activation, % at 9.1 µM; 370,000 tested, 1% active; AID 652017; in the data active = activation above about 7.8%;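 note: 0% = vehicle wells and 100% = reference activator wells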
DAX1 inh-2: NR0B1 (DAX1) inhibition. P51843. HEK293 Gal4-DAX1 luciferase reporter, luminescence. inhibition, % at 6.75 µM. 340,000 tested, 0.99% active. AID 504766;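 active = inhibition above the mean over all tested compounds plus 3 SD, cut at about 4.2% in these data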;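 note: 0% = DAX1-transfected cells with DMSO and 100% = empty-vector control cells with DMSO; inhibition shows as a rise in luminescence from relieved DAX1 repression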
hgDAF-12 ag: hgDAF-12 agonism, primary luciferase screen; HEK293 GAL4-hgDAF12 UAS-luciferase reporter, agonist luminescence; normalized to butyrate control; 370,000 tested, 1.8% active; activation, % at 6.8 µM;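 active = activation above a cutoff set at the mean of all screened compounds plus 3 SD, cut at about 10% in these data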;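 note: 0% = DMSO wells and 100% = sodium butyrate wells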
hcDAF-12 act: H. contortus DAF-12 activation, primary screen; HEK293 hcDAF-12 lit1-tk-luc reporter, luminescence; 0% DMSO, 100% Δ7-dafachronic acid; activation, % at 6.8 µM; 370,000 tested, 1.4% active; AID 652067;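 active = activation above the mean of all tested compounds plus 3 SD, cut at about 5.5% in these data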;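 note: 100% = response to 3 µM Δ7-dafachronic acid high control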
DAX1 conf: confirmation of human DAX1 (NR0B1) inhibitors; shares compounds with DAX1 inh-1; HEK293T StAR-promoter luciferase reporter, SF-1/DAX-1 repression; inhibition, % at 6.8 µM; 2,400 tested, 87% active;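 active = inhibition above the average of every tested compound plus 3 SD, cut at about 3.8% in these data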;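 note: 0% = DAX-1 cells with DMSO and 100% = no DAX-1 control cells with DMSO; active compounds raise luminescence by relieving repression of the StAR reporter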
Target sequence (P51843 whole entry, looked up): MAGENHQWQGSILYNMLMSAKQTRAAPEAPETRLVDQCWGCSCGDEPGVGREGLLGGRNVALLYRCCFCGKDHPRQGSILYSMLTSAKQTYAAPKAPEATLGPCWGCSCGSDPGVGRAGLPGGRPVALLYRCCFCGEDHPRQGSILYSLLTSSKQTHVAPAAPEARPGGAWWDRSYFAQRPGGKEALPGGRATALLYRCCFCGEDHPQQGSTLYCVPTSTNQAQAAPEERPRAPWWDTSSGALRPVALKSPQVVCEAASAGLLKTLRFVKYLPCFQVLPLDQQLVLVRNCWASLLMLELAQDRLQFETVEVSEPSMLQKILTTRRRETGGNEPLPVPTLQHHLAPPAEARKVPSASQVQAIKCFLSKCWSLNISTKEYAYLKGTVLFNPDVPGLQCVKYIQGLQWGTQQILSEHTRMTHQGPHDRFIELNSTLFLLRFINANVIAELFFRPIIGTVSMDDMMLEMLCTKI
SF1 AF2mut Luc: counter-screen for DAX1 inhibitors: nonselective inhibitors with SF-1 AF2 mutant; inhibition, % at 6.8 µM; AID 652136; shares compounds with DAX1 inh-1; 2,400 tested, 78% active; HEK293 StAR-luciferase, luminescence;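 active = inhibition above the mean of all tested compounds plus 3 SD, cut at about 3% in these data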;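 note: 0% = DAX-1 transfected cells with DMSO and 100% = cells without DAX-1 with DMSO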
SMARCA2 conf: SMARCA2 activation, confirmation screen; shares compounds with SMARCA2 activ; MG213 cells, MMTV-luciferase with dexamethasone, luminescence, overnight; MG213 cells expressing E1A, Rb sequestered; DMSO wells 0%, reference activator 100%; activation, % at 9.1 µM; 3,500 tested, 30% active;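 active = activation above its plate's cutoff, the mean activation of tested wells plus 3 SD, cut at about 7.9% in these data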
VP16 Luc act: counter-screen for SMARCA2 activators: GAL4-VP16 luciferase reporter activation | shares compounds with SMARCA2 activ | HEK293 GAL4-VP16 pG5luc reporter, luciferase luminescence; scaled: DMSO wells 0%, SAHA wells 100% | activation, % at 9.1 µM | 3,500 tested, 41% active;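 active = activation above the solvent-only control well mean plus 3 SD, averaged across control plates, cut at about 5.2% in these data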
LXR ag: counter-screen for hcDAF-12 agonists: agonists of human LXR-beta; shares compounds with hcDAF-12 act; HEK293 Gal4-LXR tk-luc reporter, luminescence, 24 h; normalized: DMSO 0%, positive control 100%; activation, % at 6.8 µM; 3,400 tested, under 10 active; AID 743027;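 active = mean percent activation of the reporter above a cutoff set as the average over tested compounds plus their standard deviation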
hcDAF12 conf: confirmation of H. contortus DAF-12 agonists; shares compounds with hcDAF-12 act; HEK293 hcDAF-12 lit1-tk-luc reporter, luminescence; % of Δ7-dafachronic acid response; activation, % at 6.8 µM; 3,400 tested, 61% active; AID 743032;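 active = mean activation across triplicate tests above the threshold derived from the earlier primary screen, cut at about 5.5% in these data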;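 note: 0% = DMSO only wells and 100% = 3 µM Δ7-dafachronic acid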
hgDAF12 ag: confirmation of H. glycines DAF-12 agonists. shares compounds with hgDAF-12 ag. HEK293 GAL4-hgDAF12 luciferase reporter, agonist mode; percent of butyrate response. activation, % at 6.8 µM. 3,300 tested, 80% active. AID 743050;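 active = mean activation over triplicate wells above the hit cutoff derived from the earlier primary screen, cut at about 11% in these data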;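 note: 0% = DMSO low control and 100% = 2 mM sodium butyrate high control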
LXRb DAF12 ctr: counter-screen for DAF-12 agonists: agonists of human LXR-beta | shares compounds with hgDAF-12 ag | AID 743051 | HEK293 Gal4-LXR luciferase reporter, 24 h | activation, % at 6.8 µM | 3,300 tested, under 10 active;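 active = mean activation of the triplicate above a set limit carried over from the primary screen, none filed active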
Numbers without * were called inactive; nt = no result shown.

SMILES	DAX1 inh-1	ssDAF12 agonist	SMARCA2 activ	DAX1 inh-2	hgDAF-12 ag	hcDAF-12 act	DAX1 conf	SF1 AF2mut Luc	hgDAF12 ag	LXRb DAF12 ctr	others
Cc1ccc(Cn2ncc3c(NCCN(C)C)ncnc32)cc1	0	-1	-2	0	-1	-2	nt	nt	nt	nt
COc1ccc2c(CC(=O)Nc3nc(C)cs3)coc2c1	-1	-1	1	0	2	-2	nt	nt	nt	nt
CC(C)c1ccc(/C=C/c2ccc(=O)n(C)n2)cc1	5.3*	0	7	1	19*	6.4*	6.7*	3.4*	14*	1
CC1(C)CC(=O)c2cc(OCC(=O)O)ccc2O1	0	-2	-1	0	0	0	nt	nt	nt	nt
O=C(Nc1ccc(Cl)cc1)c1ccc(Br)cc1F	7.5*	1	2	4	18*	9.6*	11*	7.5*	20*	1	LXR ag=1;hcDAF12 conf=6
CC1CCCN(C(=O)c2ccc(-c3ccccc3Cl)o2)C1 (configuration not stated)	7.8*	0	3	4	18*	2	12*	6.3*	15*	1
O=C(Nc1nnc([C@@H]2C[C@H](O)[C@@H](CO)O2)s1)Nc1ccccc1F	7.3*	0	-1	nt	15*	5	7.2*	3.4*	11*	0
O=C(c1ccco1)N1CCN(c2nc3ccccc3n3nnnc23)CC1	-1	-1	4	1	1	-1	nt	nt	nt	nt
CCOc1ccc(N=C2NC(=O)C(CC(=O)Nc3ccccc3)S2)cc1 (configuration not stated)	-1	-1	4	1	0	-1	nt	nt	nt	nt
O=C(COc1ccccc1[N+](=O)[O-])Nc1ccc2c(c1)OCO2	6.7*	0	7	3	15*	9.2*	6.8*	4.1*	12*	1	LXR ag=1;hcDAF12 conf=5.8*
COc1cccc(N/C=C/C(=O)c2ccc(Cl)cc2)c1	6.1*	1	1	2	20*	7.1*	17*	6.6*	22*	1	LXR ag=2;hcDAF12 conf=8.7*
N#Cc1ccccc1OCC(=O)Nc1ccc2c(c1)OCO2	5.9*	0	9.0*	4	20*	2	6.5*	4.0*	13*	0	SMARCA2 conf=18*;VP16 Luc act=7.6*
Cc1ccc(N/C=C/C(=O)c2cccs2)cc1C	6.7*	2.6*	5	nt	30*	21*	18*	6.0*	18*	1	LXR ag=2;hcDAF12 conf=25*
CCCOc1ccc2c(=O)c(N3C(=O)c4ccccc4C3=O)c(C)oc2c1	0	-2	0	-1	-1	-2	nt	nt	nt	nt
